SMILES strings stand for the structures. A number with no mark means an inactive call. Records with an inconclusive call do not appear. The source made the active and inactive calls. Unless noted, calls come from the whole dose curve; as a rule, active = well fitted curve in the direction sought with a large enough effect in the repeat runs; inconclusive = weak or mixed curves; inactive = no such curve, though single readings can be large; an effect the other way counts as inactive or inconclusive.

Assay [1] is described as follows: qHTS assay to identify small molecule agonists of the sonic hedgehog signaling (Shh) pathway (AID 1259368; calls by dose curve;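 note: NIH/3T3-derived 3T3Gli1-Luc cells carrying a stable Gli1-driven firefly luciferase reporter; series mostly up to about 92 µM; nearly all actives have a fitted effect of over 15% in size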). A digest of the protocol:
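A Gli1 transcriptional response element controlled firefly luciferase in 3T3Gli1-Luc cells. Compounds and a positive control were added 4 hr after plating, and cells were incubated a further 24 hr at 37 C before luminescence detection.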
(In general: In qHTS, concentration-response curves come from the screen itself.)

Assay [2] can be described thus: qHTS assay to identify small molecule antagonists of the sonic hedgehog signaling (Shh) pathway (AID 1259369; calls by dose curve; note: nearly all actives have a fitted effect of over 45% in size; note: potency is the fitted concentration of half-maximal effect). A digest of the protocol:
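For antagonist detection, the reporter line received test compounds together with conditioned medium, incubated 24hr at 37 C, 5% CO2, then luminescence was recorded following 30min room-temperature luciferase reagent incubation.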

A short description of assay [3]: qHTS assay to identify small molecule agonists of the androgen receptor (AR) signaling pathway in the presence of an antagonist - cell viability counter screen (AID 1259379).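 Note: MDA-kb2 human breast cancer cells carrying an MMTV luciferase reporter; series mostly up to about 92 µM; nearly all actives have a fitted effect of over 25% in size.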 A digest of the protocol:
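Seed MDA-kb2 at 3,000 cells/well; incubate 5 hr, 37C, 0% CO2. Add nilutamide to 3.0uM final, then pin compounds at 15 concentrations. Incubate 16 hr. Add CellTiter-Fluor at 15 hr, read fluorescence after 1 hr.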

The nature of assay [4]: qHTS assay to identify small molecule agonists of the estrogen receptor beta (ER-beta) signaling pathway - cell viability counter screen (AID 1259380). Note: nearly all actives have a fitted effect of over 30% in size. A digest of the protocol:
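CellTiter-Glo read, 30 min RT, same wells as bla assay; cells ER-beta-UAS-bla HEK293T; 16 hr compound, 37C; medium 2% charcoal-stripped FBS.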

Assay [5] can be described thus: qHTS assay to identify small molecule antagonists of the estrogen receptor beta (ER-beta) signaling pathway - cell viability counter screen (AID 1259382).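 Note: HEK293T cells carrying ER-beta-UAS-bla reporter stimulated with estradiol; series mostly up to about 92 µM; nearly all actives have a fitted effect of over 55% in size.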 A digest of the protocol:
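In this multiplexed counter screen, cells were seeded at 2,000 per well in medium with 2% charcoal-stripped FBS and incubated 6 hr before compound and 1nM final E2 were added. Sixteen hours later, ATP-based luminescence reported viability.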

The target in assay [6] is Estrogen receptor (Homo sapiens) (UniProt P03372). The assay can be described thus: qHTS assay to identify small molecule agonists of the estrogen receptor alpha (ER-alpha) signaling pathway in the presence of an antagonist (AID 1259383; calls by dose curve; note: top concentration of the series differs between compounds; nearly all actives have a fitted effect of over 15% in size). A digest of the protocol: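 Stably transfected VM7Luc4E2 reporter cells, kept 5 days in charcoal-stripped serum, received ICI-182,780 at 10.0nM final before compound addition. Following 22hr incubation at 37C and 5% CO2, luciferase signal was read by luminescence.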

Assay [7] is described as follows: qHTS assay to identify small molecule agonists or antagonists of the thyroid stimulating hormone receptor (TSHR) signaling pathway - wild type cell line counter screen (AID 1259384; calls by dose curve). A digest of the protocol:
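Wild-type HEK293 cells were plated 18 h at 37 C/5% CO2, pin-dosed with compound plus Ro20-1724 medium, held 30 min at room temperature, then given cAMP-d2 and anti-cAMP-cryptate; fluorescence was read after 1 h. Fifteen concentrations, triplicate.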

Assay [8] addresses Thyrotropin receptor (Homo sapiens) (UniProt P16473). Kind of assay: qHTS assay to identify small molecule antagonists of the thyroid stimulating hormone receptor (TSHR) signaling pathway (AID 1259385; calls by dose curve; note: nearly all actives have a fitted effect of over 20% in size). A digest of the protocol:
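TSHR-HEK293 cells were plated and held 18 h at 37C/5% CO2, then given compound plus Ro20-1724 and stimulated with TSH at 1.5 ng/mL final. After 30 min at room temperature, cAMP was detected with cAMP-d2/anti-cAMP-cryptate (1 h) by fluorescence.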

Assay [9] in a line: qHTS assay to identify small molecule agonists of the estrogen receptor alpha (ER-alpha) signaling pathway in the presence of an antagonist - cell viability counter screen (AID 1259386).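 Note: series mostly up to about 92 µM; cells exposed to compounds for 22 h at 37 °C before the viability read; nearly all actives have a fitted effect of over 30% in size.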 A digest of the protocol:
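Viability counter screen using VM7Luc4E2 (full-length ER-alpha, four ERE-luciferase). The cells were treated with compounds alongside ICI-182,780 10.0nM for 22hr, and live-cell protease fluorescence was quantified with CellTiter-Fluor.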

Assay [10] has as its target Progesterone receptor (Homo sapiens) (UniProt P06401). The assay can be described thus: qHTS assay to identify small molecule antagonists of the progesterone receptor (PR) signaling pathway (AID 1346795; active = well fitted inhibition curve with a large enough effect in the signal ratio in the repeat runs, not every such curve was filed as active; the % refers to the signal ratio; note: potency is the fitted concentration of half-maximal effect). In a few lines: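 Beta-lactamase reporter, HEK293T PR-UAS-bla line; 2% charcoal-stripped FBS; 6 hr pre-incubation, 37C/5% CO2. Compound + R5020 1 nM final, 16 hr. LiveBLAzer B/G FRET substrate, 2 hr RT; fluorescence intensity read.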

The nature of assay [11]: qHTS assay to identify small molecule antagonists of the progesterone receptor (PR) signaling pathway - cell viability counter screen (AID 1346798). Note: series mostly up to about 92 µM; nearly all actives have a fitted effect of over 50% in size. A digest of the protocol: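 Luminescence readout (CellTiter-Glo, 30 min, RT) of viability in PR-UAS-bla HEK293T cells exposed to compound and R5020 agonist for 16 hr at 37C, 5% CO2; run in the same wells as the beta-lactamase reporter read.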

A short description of assay [12]: qHTS assay to identify small molecule agonists of the progesterone receptor (PR) signaling pathway - cell viability counter screen (AID 1346799; calls by dose curve; note: nearly all actives have a fitted effect of over 45% in size). A digest of the protocol:
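HEK293T PR-UAS-bla, 3,000 cells/well, 2% charcoal-stripped FBS; 6 h settle, compound 16 h at 37C/5% CO2; LiveBLAzer 2 h RT, then CellTiter-Glo 30 min RT, luminescence read.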

Assay [13] is described as follows: qHTS assay to identify small molecule agonists of the TGF-beta/Smad signaling pathway - cell viability counter screen (AID 1346829). Note: top concentration of the series differs between compounds; nearly all actives have a fitted effect of over 45% in size. A digest of the protocol:
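Compound-treated SBE-bla HEK 293T cells (5 hr, 37 C) were assessed for viability with CellTiter-Glo in parallel with the reporter read.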

The nature of assay [14]: qHTS assay to identify small molecule agonists of the TGF-beta/Smad signaling pathway (AID 1346859; active = well fitted activation curve with a large enough effect in the signal ratio in the repeat runs, not every such curve was filed as active; the % refers to the signal ratio; note: series mostly up to about 77 µM). In a few lines:
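Read-out: fluorescence at 460 and 530 nm (405 nm excitation) after a 2 hr room-temperature incubation with beta-lactamase FRET substrate. SBE-bla HEK 293T cells had been treated with test compounds for 5 hr at 37 C.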

The target of assay [15] is Progesterone receptor (Homo sapiens) (UniProt P06401). The assay can be described thus: qHTS assay to identify small molecule agonists of the progesterone receptor (PR) signaling pathway (AID 1346784; calls by dose curve; note: nearly all actives have a fitted effect of over 30% in size). In a few lines:
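HEK 293T PR-UAS-bla reporter cells, 2% charcoal-stripped FBS; 6 hr settle at 37C/5% CO2, compound (DMSO) 16 hr, LiveBLAzer B/G FRET substrate 2 hr RT, fluorescence intensity read.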

The nature of assay [16]: qHTS assay to identify small molecule antagonists of the TGF-beta/Smad signaling pathway - cell viability counter screen (AID 1346824). Note: nearly all actives have a fitted effect of over 50% in size. In a few lines:
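SBE-bla HEK 293T cells were plated overnight at 37 C, then given compounds in DMSO plus TGF-beta1 (added as 0.25 ng/mL solution) for 5 hr. After the bla read, CellTiter-Glo was added to the same wells and luminescence read after 30 min at room temperature.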

Assay [17] has as its target Thyrotropin-releasing hormone receptor (Homo sapiens) (UniProt P34981). Kind of assay: qHTS assay to identify small molecule antagonists of the thyrotropin-releasing hormone receptor (TRHR) signaling pathway (AID 1346877; active = well fitted inhibition curve with a large enough effect in the repeat runs, not every such curve was filed as active; note: series mostly up to about 51 µM). A digest of the protocol:
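Following an 18 h incubation at 37 °C and a 2 h calcium dye load, TRHR-HEK293 cells were exposed to compound (5 min, room temperature) and challenged with TRH, 1 nM final.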

Estrogen receptor (Homo sapiens), sequence (P03372 whole entry, looked up): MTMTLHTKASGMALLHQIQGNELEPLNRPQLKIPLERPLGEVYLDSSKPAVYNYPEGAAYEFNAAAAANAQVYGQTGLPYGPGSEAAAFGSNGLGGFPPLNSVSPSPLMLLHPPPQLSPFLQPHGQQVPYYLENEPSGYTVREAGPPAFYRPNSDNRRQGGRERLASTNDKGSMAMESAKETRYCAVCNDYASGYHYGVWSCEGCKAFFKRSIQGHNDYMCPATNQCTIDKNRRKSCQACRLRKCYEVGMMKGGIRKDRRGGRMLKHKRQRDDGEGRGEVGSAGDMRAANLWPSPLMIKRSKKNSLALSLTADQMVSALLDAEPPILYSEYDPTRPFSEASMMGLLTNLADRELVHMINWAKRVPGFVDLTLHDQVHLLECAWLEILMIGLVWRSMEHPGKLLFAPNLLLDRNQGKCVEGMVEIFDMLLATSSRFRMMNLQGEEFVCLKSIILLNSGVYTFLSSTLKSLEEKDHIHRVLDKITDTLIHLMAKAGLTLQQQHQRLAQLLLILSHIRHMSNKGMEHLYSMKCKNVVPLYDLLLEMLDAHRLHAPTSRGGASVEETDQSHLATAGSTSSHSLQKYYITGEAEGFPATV
Thyrotropin-releasing hormone receptor (Homo sapiens), sequence (P34981 whole entry, looked up): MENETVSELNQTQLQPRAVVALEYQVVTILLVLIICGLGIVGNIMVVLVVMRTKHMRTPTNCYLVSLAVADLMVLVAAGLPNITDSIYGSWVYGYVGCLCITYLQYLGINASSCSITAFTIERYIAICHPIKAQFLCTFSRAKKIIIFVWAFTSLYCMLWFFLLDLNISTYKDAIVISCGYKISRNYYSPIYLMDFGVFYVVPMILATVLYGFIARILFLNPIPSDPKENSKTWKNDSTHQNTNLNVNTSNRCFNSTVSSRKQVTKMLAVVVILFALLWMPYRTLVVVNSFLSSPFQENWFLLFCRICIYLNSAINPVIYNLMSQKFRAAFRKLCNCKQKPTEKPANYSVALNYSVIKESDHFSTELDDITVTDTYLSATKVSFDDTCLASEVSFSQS
Thyrotropin receptor (Homo sapiens), sequence (P16473 whole entry, looked up): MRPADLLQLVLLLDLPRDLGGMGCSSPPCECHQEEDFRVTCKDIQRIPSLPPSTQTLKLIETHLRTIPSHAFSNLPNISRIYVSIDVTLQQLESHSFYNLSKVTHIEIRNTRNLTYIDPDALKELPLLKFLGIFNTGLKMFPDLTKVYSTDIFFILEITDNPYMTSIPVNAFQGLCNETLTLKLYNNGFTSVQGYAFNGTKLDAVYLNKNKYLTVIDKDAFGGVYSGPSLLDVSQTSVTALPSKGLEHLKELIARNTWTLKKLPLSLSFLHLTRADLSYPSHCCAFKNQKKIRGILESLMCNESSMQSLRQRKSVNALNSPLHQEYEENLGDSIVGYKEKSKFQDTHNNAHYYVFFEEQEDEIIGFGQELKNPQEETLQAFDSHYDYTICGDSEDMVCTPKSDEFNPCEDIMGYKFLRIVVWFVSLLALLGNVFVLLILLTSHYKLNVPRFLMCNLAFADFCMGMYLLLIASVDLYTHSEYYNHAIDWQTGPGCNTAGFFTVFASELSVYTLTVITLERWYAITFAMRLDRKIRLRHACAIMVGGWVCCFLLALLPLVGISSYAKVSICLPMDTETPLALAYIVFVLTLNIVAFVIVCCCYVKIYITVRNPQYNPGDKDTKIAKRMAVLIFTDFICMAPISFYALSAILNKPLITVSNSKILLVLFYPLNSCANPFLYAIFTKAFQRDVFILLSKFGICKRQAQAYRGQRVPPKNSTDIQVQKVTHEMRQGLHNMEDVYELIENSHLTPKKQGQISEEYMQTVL
Progesterone receptor (Homo sapiens), sequence (P06401 whole entry, looked up): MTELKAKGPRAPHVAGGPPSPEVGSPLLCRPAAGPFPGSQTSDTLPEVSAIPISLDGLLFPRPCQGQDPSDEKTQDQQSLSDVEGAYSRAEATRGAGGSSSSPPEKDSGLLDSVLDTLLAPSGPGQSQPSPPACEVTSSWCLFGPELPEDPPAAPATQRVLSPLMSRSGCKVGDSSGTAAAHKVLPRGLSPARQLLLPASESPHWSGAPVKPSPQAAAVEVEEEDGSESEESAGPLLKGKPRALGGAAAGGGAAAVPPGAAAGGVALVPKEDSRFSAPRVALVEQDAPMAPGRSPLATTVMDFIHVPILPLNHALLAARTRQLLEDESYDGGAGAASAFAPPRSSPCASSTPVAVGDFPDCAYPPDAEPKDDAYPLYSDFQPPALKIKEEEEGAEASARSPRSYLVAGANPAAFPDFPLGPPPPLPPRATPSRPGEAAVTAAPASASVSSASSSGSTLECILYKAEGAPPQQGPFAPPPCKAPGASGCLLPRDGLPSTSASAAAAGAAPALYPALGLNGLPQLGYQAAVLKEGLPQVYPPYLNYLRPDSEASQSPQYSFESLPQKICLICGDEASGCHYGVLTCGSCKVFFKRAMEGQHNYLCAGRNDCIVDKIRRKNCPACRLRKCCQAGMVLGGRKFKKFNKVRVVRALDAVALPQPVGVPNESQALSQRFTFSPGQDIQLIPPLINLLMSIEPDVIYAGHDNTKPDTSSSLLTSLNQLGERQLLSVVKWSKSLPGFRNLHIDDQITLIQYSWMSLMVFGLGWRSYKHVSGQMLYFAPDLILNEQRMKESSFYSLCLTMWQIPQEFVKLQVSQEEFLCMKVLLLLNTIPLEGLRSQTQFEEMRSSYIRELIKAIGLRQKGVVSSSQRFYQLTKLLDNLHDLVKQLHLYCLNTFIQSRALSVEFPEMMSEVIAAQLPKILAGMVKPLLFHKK

As for `Cc1cc(C)cc(OCC2CNC(=O)O2)c1` (stereo not drawn), the Potency result in assay [1], in [2], in assay [3], in [4], in [5] and in [6] was “inactive” each time. The Potency result in assay [8], in [10], in assay [11] and in [12] was “inactive” in each case. In addition, the call in [7], in assay [9], in assay [13] and in [14] was inactive.

Regarding `CCCCC=O`, the Potency result in [1], in assay [2], in assay [3], in assay [4], in assay [5] and in [8] was “inactive” throughout. Besides, the Potency result in assay [15], in [10] and in assay [11] was “inactive” throughout. For the same compound, the call in assay [7], in [9], in [16], in assay [14] and in [17] was inactive.

With `CCCCCCCCCCCCCCCCCC(=O)OCCCCCCCCCCCCCC(C)C`, the Potency result in [1], in [2], in assay [3], in assay [4], in [6] and in assay [8] was “inactive” each time. For the same compound, the Potency result in assay [15], in assay [10] and in assay [11] was “inactive” throughout. The outcome in assay [7], in assay [9], in assay [13], in [14] and in assay [17] was inactive.

In the case of `CCCCCCCCCCCl`, the Potency entry in [1], in assay [2], in assay [3], in [4], in assay [6] and in assay [10] was “inactive” each time. Besides, the result in [9], in [16], in [13], in assay [14] and in assay [17] was inactive.

`COC(=O)CCCCCCCCC(=O)OC`: the Potency entry in assay [1], in assay [2], in assay [3], in assay [4], in [5] and in assay [6] was “inactive” each time. Further, the Potency entry in assay [8], in [15], in assay [10] and in assay [11] was “inactive” throughout. The result in assay [9], in [16], in assay [13], in [14] and in assay [17] was inactive.

For `C=CC(=O)OCCCCCC`, the Potency result in assay [1], in [2], in assay [3], in assay [4], in assay [8] and in assay [10] was “inactive” throughout. Further, the Potency result in assay [11] and in [12] was “inactive” throughout. For the same compound, the outcome in assay [7], in [9], in assay [16], in [13], in [14] and in assay [17] was inactive.

In the case of `COC(C(=O)O)c1ccccc1` (stereo not drawn), the Potency result in assay [1], in [2], in assay [4], in [5], in assay [8] and in [10] was “inactive” each time. Moreover, the Potency entry in assay [11] and in assay [12] was “inactive” in each case. For the same compound, the compound was called inactive in [7], in assay [9], in assay [16], in assay [13] and in [14].

With `CSc1nc(NC2CC2)nc(NC(C)(C)C)n1`, the Potency entry in assay [1], in assay [3], in [4], in assay [15] and in assay [11] was “inactive” throughout. Moreover, the Potency is 1.54 µM (active) in assay [2] and 61.1 µM (active) in assay [10]. For the same compound, the outcome in assay [9], in [16], in assay [13] and in assay [14] was inactive.

As for `CC1=CC(C)C(C=O)C(C)C1` (stereo not drawn), the Potency result in assay [1], in [2], in assay [3], in assay [4], in assay [5] and in [6] was “inactive” throughout. For the same compound, the Potency entry in assay [15] and in [12] was “inactive” throughout. Also, the compound was classed as inactive in [7], in assay [9], in assay [13] and in [14].

Take `OCc1ccccn1`: the Potency entry in [1], in [2], in [4], in assay [5], in [6] and in assay [8] was “inactive” in each case. For the same compound, the Potency entry in assay [15], in assay [10], in assay [11] and in assay [12] was “inactive” throughout. Also, the compound was classed as inactive in assay [7], in [9], in assay [16], in [13] and in assay [14].

Source of the values: PubChem BioAssay (Tox21).
